# Source: the supplement of paper PMC11417369
# In all, about 25,000 sequences were measured (“ln(normalized median fluorescence intensity)”: median about 9.7, highest 2% from about 11 on). The sample holds the highest values, similar sequences and a random draw of the others, so the mix is not that of the screen.
# Tested on: PfAP2-HC AP2 domain (GST-tagged)
# Assay: gcPBM binding intensity (ln(normalized median fluorescence intensity)); higher = stronger DNA binding
# Procedure, shortened: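 An Agilent 4 × 180k array carrying primer-extended double-stranded 36-bp intergenic genomic probes and negative controls received GST-tagged P. falciparum DNA-binding domains expressed in E. coli, about 25 μg on average, for 1 h. The binding buffer contained 1× PBS, 1% milk, 0.2 mg/ml BSA, 0.5% salmon testes DNA and 0.03% Triton X-100. Binding intensity is the top Masliner-normalised natural-log median intensity across replicate spots of either probe orientation, read after Alexa488 anti-GST antibody staining and a 488 nm scan.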
row,Sequence,gcPBM binding intensity (ln)
1,AAAAAAAAAAATATAACACACAACAAAAAAATATAT [CACACA_site1753],10.4
2,TACGTAAAAATAATACGTACATATATTTATAGAAAA [XGTACX_site4959],9.71
3,ACCGTGGGAGGACACACACACACACCCACATATATA [CACACA_site4339],10.8
4,AAAGATAAAAAAAGTACACACACACCGATATATATA [CACACA_site9006],10.6
5,TAAGTATACTCATACACACACACACTAGAAAAAAAA [CACACA_site4397],10.4
6,TAAATATATAAATACACACACATACACAAAAAAAAA [CACACA_site5890],10.9
7,TATTATATTTATTTATGTACACATATACTTAAATAA [XGTACX_site1355],9.69
8,TAAAACAGAATGAGGAGTACAAAAAGAAGAAAAGGG [XGTACX_site1246],9.83
9,ATAATAAGGTTAAGCACACATATTACATATATAACT [CACACA_site3356],10
10,AATTAACAAAAACACACACACACACCGACAAAAAAA [CACACA_site4444],10.9
11,ATGTTAAACAAATCTATACACACGTATATGACAAAA [CACACA_site1783],9.71
12,GAATACACCACGCACACACACTTGAGAAAAAATAAA [CACACA_site7747],10.3
13,TATAAAAATAAGCACACACACAAATATATATTTATT [CACACA_site922],10.3
14,AAAAAATAAAAAAAAACACACACATACAAGCATATA [CACACA_site8451],11.1
15,AATATAAAAATGTTTACACACACACGGAAATATATT [CACACA_site7226],10.3
16,AAAAAAAACGAACACACACACATTCAATATAAAACA [CACACA_site6170],10.5
17,ATTATAATATTGTTATGTACATAAAAATTATTGAAT [XGTACX_site4476],9.82
18,CAGCTCTTAAGAATTACACACATATACACATATATA [CACACA_site7524],9.95
19,TATATATATATATATACACACACACCCATATATATA [CACACA_site8812],10.3
20,AATATATATTAAATATGTACTTATTTTTTGGTTGCT [XGTACX_site3613],9.63
21,AACTTGTATTTATACACACACACACTGTCTTTTTTT [CACACA_site7009],10.5
22,TGTACAAATATGTACACACACACATATATATATATA [CACACA_site584],10.3
23,TACCCACGTATATATATACACACTAATATACACCCA [CACACA_site9381],9.88
24,ATCATAAATATAGCAACACACGGATTACATAAAATA [CACACA_site2796],9.85
